# Assay results from PubChem BioAssay AID504465 (National Center for Advancing Translational Sciences (NCATS), 2011).
# About 210 (10%) of roughly 2,100 compounds were called active. About 53% were inconclusive and are not listed. The call rests on the fitted dose curve; in most records, active means well fitted inhibition curve with a large enough effect; inconclusive means small, poorly fitted or top-dose-only effect, or effect the other way; inactive means no such curve, though single readings can be large or run the other way. Some of the results follow. Where a call stands in place of a potency, no number is given.
# Assay: IN Cell qHTS Assay for Inhibitors of the mTORC1 Signaling Pathway in MEF (Tsc2-/-, p53-/-) Cells: Sytravon; further: nearly all actives have a fitted effect of over 60% in size
# Settings: phospho-rpS6 immunofluorescence, 24 h; series mostly up to 38.3 µM
# Description: NIH Molecular Libraries Probe Production Centers Network [MLPCN] NIH Chemical Genomics Center [NCGC] MLPCN Grant: NS059428-01 Assay Submitter (PI): Blenis, John; Hoffman, Greg; Harvard University NCGC Assay Overview: Thee mammalian target of rapamycin (mTOR) is an intracellular serine/threonine kinase Aberrant regulation of mTOR signaling plays a causative role in a number of human diseases, including cancer, benign tumors such as lymphangioleiomyomatosis (LAM) and Tuberous Sclerosis Complex (TSC), and metabolic diseases such as diabetes and obesity. This project aims to identify inhibitors of ribosomal protein S6 (rpS6) phosphorylation. The phosphorylation of rpS6 is a key event downstream of mTOR activation. The assay uses a phospho-specific antibody of phospho-rpS6 to detect inhibitors of mTOR activation. Mutations in the Tsc1 and Tsc2 genes are the underlying genetic lesions responsible for TSC, causing constitutive activation of the mTORC1 pathway and leading to profound effects on cell metabolism. Aberrant metabolism in cancer has recently received significant attention as a target to develop therapeutic agents in the treatment of cancer1. As Tsc2-/- cells have lost the ability to respond to energy and growth factor deprivation, these cells are unable to properly down regulate cellular biosynthetic processes in response to metabolic stress, and are thus extremely sensitive to glucose deprivation-induced death.2 A central goal of this project is to explore the unique cell survival and metabolic properties of cells with Tsc1 or Tsc2 by screening for compounds that selectively target the Tsc2-/- MEFs by screening both Tsc2-/- and WT MEF cell lines. We hope to better understand these aspects of TSC physiology in order to exploit them for therapeutic benefit.
# NCGC IN Cell Assay Protocol: For quantitative high throughput analysis of mTORC1 signaling, we developed a cell-based assay for immuno-fluorescence based detection of rpS6 phosphorylation on the Acumen Explorer that will be used a platform for the primary small molecule screen. Mouse embryonic fibroblasts (MEFs) are cultured in 1536-well plates using DMEM + 10% FBS. Twenty-four hrs after plating, test compounds (solubilized in DMSO) are delivered and incubated with the cells for 24 hrs at 37 degree Celsius. Following the incubation, media with compound is aspirated and the cells are fixed in 4% paraformaldehyde (PFA) containing PBS + 0.2% TX-100. Next, PFA is aspirated, cells are washed two times with PBS plus 0.2% TX-100 and the cells are blocked for 1 hr at room temperature (blocking buffer: LiCOR Blocking Buffer plus 0.2% TX-100). This is followed by aspiration and staining with Alexa-488 conjugated-phospho-rpS6 Ser235/236 antibody for 2 hours at room temperature (Cell Signaling Technology # 4803, 1:50 dilution in blocking buffer). Cells are washed two times with PBS plus 0.2% TX-100, and stained with 10 uM propidium iodide (PI) for 20-25 minutes for cell number measurement (1:500 dilution of Hoescht staining is also added for IN Cell imaging). Active wells which are selected (based on Acumen results) are imaged on the IN Cell 1000 (GE Healthcare) using the D360/40X and HQ480/40X excitation filters for the Hoechst and Alexa-488 cytoplasmic stains, respectively. The fluorescence emission filters used were HQ460/40M and HQ535/50M for the Hoechst and Alexa-488 cytoplasmic stains, respectively. The normalized phospho-S6 staining is calculated as the ratio of […] for the single concentration rapamycin control (7.5 nM) and DMSO columns. […] Inhibition of the pathway is defined based on the normalized phospho-S6 intensity in rapamycin treated cells. Each treatment is reported as the % positive cells in the well, where thresholds are defined by selecting wells with the highest and lowest signal and differentiating between the % non-active and % active populations. […]
# Potency means the concentration at half of the fitted maximal effect.
row,SMILES,Potency
1,CCOC(=O)N1CCc2c(sc3c2C(=O)NC(c2cc(OC)c(OC)c(OC)c2)N3)C1 (configuration not stated),inactive
2,CCOc1cc(CNCCSc2nnnn2-c2ccccc2)ccc1OC,inactive
3,CCOC(=O)c1c(C)[nH]c(CCC(=O)NCc2ccc(OC)cc2OC)c1C,inactive
4,CCN1C(=O)C(O)(c2c(C)[nH]c3ccccc23)c2ccccc21 (configuration not stated),inactive
5,Cc1ccc(NC(=O)c2nc(S(=O)(=O)Cc3ccc(F)cc3)ncc2Cl)cc1C,1.65 µM (active)
6,Oc1cccc(Nc2nc(-c3ccccc3)nc3ccccc23)c1,inactive
7,CC(=O)c1ccc(N2CCN(C(=O)C3CCCN(S(=O)(=O)c4ccc(Br)s4)C3)CC2)cc1 (configuration not stated),inactive
8,Cc1ccc(NC(=O)N2CC3CCCN3c3ccccc32)cc1Cl (configuration not stated),inactive
9,COCCn1c(=N)c(C(=O)NCc2ccco2)cc2c(=O)n3cc(C)ccc3nc21,13.1 µM (active)
10,CCOCCCNC(=O)C1CCN(c2nc3ccc(Cl)cc3[nH]2)CC1,inactive
11,Cc1sc2ncn(CC(=O)N3CCN(c4ccc(Cl)cc4)CC3)c(=O)c2c1S(=O)(=O)N1CCN(c2ncccn2)CC1,inactive
12,CCOc1ccc(C2CC(=O)c3c([nH]c(C(=O)OCc4ccccc4)c3C)C2)cc1 (configuration not stated),16.5 µM (active)
13,CCCc1ccc(C2Sc3ccccc3NC3=C2C(=O)c2ccccc23)cc1 (configuration not stated),inactive
14,Cc1cc2c(cc1C)NC(CC(=O)Nc1ccccc1)C(=O)N2 (configuration not stated),inactive
15,Cc1ccc(CN(Cc2ccco2)C(=O)COc2c(C)cc(C)cc2C)cc1,inactive
16,COc1ccccc1NC(=O)Cn1c(SCC(=O)Nc2ccc(F)cc2)nc2ccccc21,inactive
17,CCC1CCCCN1CCCNC(=O)c1ccc2c(c1)N(Cc1cccc(Cl)c1)C(=O)c1ccccc1S2(=O)=O (configuration not stated),inactive
18,CCCN(CCC)CC(O)Cn1cc(/C=C/C(=O)c2ccc(OCC)cc2)c2ccccc21 (configuration not stated),14.7 µM (active)
19,CCCNC(=O)C1CCN(Cc2cc3ccccc3n2Cc2ccccc2)CC1,inactive
20,Cc1ccccc1NC(=O)Cn1c(=O)n(-c2ccc(CC(=O)NCC3CCCO3)cc2)c(=O)c2ccccc21 (configuration not stated),inactive
21,Cc1cc(C)c(NC(=O)c2sc3nc(C)cc(C)c3c2NC(=O)c2ccccc2)c(C)c1,inactive
22,CCOc1ccc(CNCc2c(C(=O)O)n(Cc3ccccc3C)c3cc(OC)ccc23)cc1OC,inactive
23,Cc1ccccc1C(=O)N1CCN(CCc2ccccn2)CC1,inactive
24,COc1ccc(CCNC(=O)CCn2c(=O)c3ccccc3n(Cc3ccccc3C)c2=O)cc1OC,inactive
25,Cc1nn(CCCC(=O)NCCc2ccc(Cl)cc2)c(=O)c2c1sc1ccccc12,11.7 µM (active)

row,SMILES,Potency
1,COc1ccc(NC(=O)c2ccc3c(c2)c(C)c(C)n3Cc2ccc(F)cc2)cc1,10.4 µM (active)
2,O=C(c1cc(-c2cccc(Cl)c2)on1)N1CCN(c2ccccc2)CC1,inactive
3,O=C(Nc1ccc(C(F)(F)F)cc1)C1CCCN(S(=O)(=O)c2cccc3cccnc23)C1 (configuration not stated),inactive
4,COC(=O)c1c(NC(=O)c2ccc(S(=O)(=O)N3CCC(C)CC3)cc2)sc2c1CCN(C)C2,inactive
5,CCOc1ccc(NC(=O)c2nc(S(=O)(=O)Cc3ccccc3F)ncc2Cl)cc1,3.69 µM (active)
6,CCCCS(=O)(=O)c1oc(-c2ccc(F)cc2)nc1S(=O)(=O)c1ccc(C)cc1,6.56 µM (active)
7,O=C1C(Nc2ccccc2)=CC(c2ccc(Br)cc2)N1c1ccccc1 (configuration not stated),inactive
8,CCOc1ccc(N(C(=O)Cn2nnc3ccccc32)C(C(=O)NCc2ccccc2)c2ccc(OC)cc2)cc1 (configuration not stated),inactive
9,CC(C)(C)c1ccc(NC(=O)CSc2nnc3scc(-c4ccccc4)n23)cc1,inactive
10,CCN(CC)CCn1c(=N)n(CC(O)COc2ccccc2C)c2ccccc21 (configuration not stated),5.85 µM (active)
11,COc1cccc(-n2ccnc2SCC(=O)Nc2nc3ccc(C)cc3s2)c1,inactive
12,Cc1cccc(Nc2nnc(-c3ccc(C)c(S(=O)(=O)N4CCN(C)CC4)c3)c3ccccc23)c1,14.7 µM (active)
13,COc1ccccc1Nc1c2c(nc3ccc(NC(=O)c4ccc(OC)c(OC)c4)cc13)CCCC2,1.65 µM (active)
14,COc1cccc(CNC(=O)CCn2cccn2)c1,inactive
15,CC(C)(C)C1CCc2c(sc(NC(=O)c3cccc(Cl)c3)c2C(N)=O)C1 (configuration not stated),7.36 µM (active)
16,COC(=O)c1sccc1S(=O)(=O)N(CC(=O)Nc1ccc(C)cc1)c1ccccc1,inactive
17,Cc1ccccc1C1CC(=O)Nc2ccc3ccccc3c21 (configuration not stated),inactive
18,COc1ccc(Nc2nc(Nc3ccc(OC)cc3OC)nc(N3CCOCC3)n2)c(OC)c1,1.31 µM (active)
19,CC(C)OCCCNC(=O)CCCN1C(=O)CCn2nc(-c3cccn3C)cc21,inactive
20,O=c1ccc(-c2ccccc2)nn1Cc1ccc(F)cc1Cl,inactive
21,COc1ccc(CC(=O)Nc2sc3c(c2C(=O)Nc2ccccc2)CCCCC3)cc1,9.27 µM (active)
22,COc1ccc(/C=C/c2nc(C#N)c(NC3CCCCC3)o2)cc1OC,inactive
23,O=C(NCCc1csc(-c2cccnc2)n1)c1cccc(C(F)(F)F)c1,inactive
24,CCn1c2c(c(=O)n3ncc(C(=O)N4CCN(c5ccc(Cl)cc5)CC4)c13)CN(Cc1ccc(OC)cc1)CC2,inactive
25,COc1ccc(Cn2c(C(=O)O)c(CNCc3ccccc3F)c3ccc(OC)cc32)cc1,inactive

row,SMILES,Potency
1,Cc1cc(C)c(NC(=O)Cn2cc(S(=O)(=O)Cc3ccccc3F)c3ccccc32)c(C)c1,inactive
2,CN(c1ccccc1)S(=O)(=O)c1ccc(NC(=O)c2nc(S(C)(=O)=O)ncc2Cl)cc1,0.736 µM (active)
3,CCc1nnc(NC(=O)c2nc(S(=O)(=O)Cc3ccc(C)cc3)ncc2Cl)s1,20.7 µM (active)
4,CCSc1oc(-c2ccc(F)cc2)nc1S(=O)(=O)c1ccc(C)cc1,inactive
5,CC(=O)N1c2ccc(S(=O)(=O)NCC3CCC(C(=O)Nc4cccc(F)c4)CC3)cc2CC1C (configuration not stated),inactive
6,O=C(Nc1ccc(F)cc1F)c1noc2c1CCc1ccccc1-2,inactive
7,O=C(NCCc1ccc(F)cc1)C(=O)NCC(c1cccs1)S(=O)(=O)c1ccc(Cl)cc1 (configuration not stated),inactive
8,Cc1cc(C)c(NC(=O)Cn2c(=O)n(Cc3ccc(C(=O)NCc4ccc5c(c4)OCO5)cc3)c(=O)c3ccccc32)c(C)c1,4.14 µM (active)
9,Cc1c(C(=O)OC2CCC(C)CC2)[nH]c2c1C(=O)CC(c1ccc(F)cc1)C2 (configuration not stated),inactive
10,COc1cccc(C2C(C(N)=O)=C(C)Nc3nc(CCCO)nn32)c1 (configuration not stated),inactive
11,CSc1cccc(NC(=O)Cn2cnc(S(=O)(=O)N3CCCC3)c2)c1,inactive
12,COc1cccc(NC(=O)C2CCC(CNS(=O)(=O)c3csc(C(N)=O)c3)CC2)c1 (configuration not stated),inactive
13,CCN(CC)CCNC(=O)c1cn(CCOC)c(=O)c2c1c1ccccc1n2C,inactive
14,Cc1ccccc1NC(=O)CSc1nc2ccc(NC(=O)c3ccccc3)cc2s1,inactive
15,CCOC(=O)c1nc(Nc2ccc(C(=O)OC(C)C)cc2)c2ccccc2n1,inactive
16,Cc1cc(-c2ccc(C)c(S(=O)(=O)N3CCOc4ccc(Cl)cc43)c2)on1,inactive
17,COc1ccc(Nc2c3c(nc4ccc(NC(=O)/C=C/c5cc(OC)c(OC)c(OC)c5)cc24)CCCC3)cc1OC,1.47 µM (active)
18,Cc1cc(C)cc(NS(=O)(=O)c2ccc(-c3cc(C)no3)cc2)c1,inactive
19,Cc1cc(C)c2c(NC(=O)c3ccccc3Cl)c(C(=O)Nc3ccc(C)c(C)c3)sc2n1,1.65 µM (active)
20,COc1ccc(-n2nnc(-c3nsc(NC(=O)c4ccc(C)c(C)c4)n3)c2C)cc1Cl,inactive
21,Cc1cccc(CN2C(=O)c3ccccc3Sc3ccc(C(=O)NC4CCCCC4)cc32)c1,inactive
22,O=C1CC(c2ccccc2)Cc2[nH]c(=O)c(-c3nc(-c4cccc(Cl)c4)cs3)cc21 (configuration not stated),inactive
23,COc1ccc(Cl)cc1NC(=O)c1c(NCc2cccnc2)sc2c1CCC(C)C2 (configuration not stated),inactive
24,COc1ccc(-c2n[nH]c3c2C(c2ccc(O)cc2)N(c2ccc(Br)cc2)C3=O)cc1 (configuration not stated),11.7 µM (active)
25,CCOc1ccc(S(=O)(=O)N(C(=O)c2ccncc2)c2ccc3oc(C)c(C(=O)OC)c3c2)cc1,3.29 µM (active)

row,SMILES,Potency
1,Cc1ccc(NS(=O)(=O)c2cc(-c3cnc(C4CC4)o3)ccc2C)cc1Cl,inactive
2,COc1ccc(NC(=O)c2sc3nc(-c4ccc(OC)cc4)cc(C(F)(F)F)c3c2N)cc1,inactive
3,CC(C)c1ccc(NC(=O)CSC2=Nc3ccccc3C3=NC(CCC(=O)NCc4ccc(F)cc4)C(=O)N23)cc1 (configuration not stated),inactive
4,CCc1ccccc1NS(=O)(=O)c1ccc2[nH]cc(C(=O)NC3CCCC3)c(=O)c2c1,inactive
5,Cc1ccccc1OCC(O)Cn1c(=N)n(CCN2CCCCC2)c2ccccc21 (configuration not stated),5.85 µM (active)
6,CCC(=O)N1CCc2cc(Br)cc(S(=O)(=O)N3CCCC(C(=O)Nc4ccc(CC)cc4)C3)c21 (configuration not stated),inactive
7,O=C(C1CCC(CNS(=O)(=O)c2ccc(Br)s2)CC1)N1CCN(c2ccccc2)CC1 (configuration not stated),inactive
8,Cc1ccc2[nH]cc(C(c3ccccc3)c3ccc(Cl)s3)c2c1 (configuration not stated),inactive
9,Cc1ccc(-n2c(SCC(=O)Nc3cccc(Cl)c3)nc3n[nH]c(C)c3c2=N)cc1,inactive
10,CCc1ccc(NC(=O)CSc2nc3n[nH]c(C)c3c(=N)n2-c2ccc(C)cc2)cc1,inactive
11,COc1ccc(C2=CC(c3ccc(F)cc3)n3ncc(C(=O)Nc4ccc(C)cc4)c3N2)cc1 (configuration not stated),inactive
12,COc1ccc(N(Cc2ccccc2)C(=O)c2nc(S(C)(=O)=O)ncc2Cl)cc1,2.33 µM (active)
13,O=C(CSc1nc(-c2ccccc2)[nH]c1-c1ccccc1)Nc1ccc2c(c1)OCO2,inactive
14,COc1ccc(CCNC(=O)CCc2cn(Cc3ccc(F)cc3)c3ccccc23)cc1OC,inactive
15,COc1ccccc1Nc1cc(C(=O)NCCCN(C)C2CCCCC2)c2ccccc2n1,1.65 µM (active)
16,COc1ccc(NC(=O)C2CCCN(S(=O)(=O)c3cccc4nonc34)C2)cc1Cl (configuration not stated),inactive
17,CC(C)S(=O)(=O)c1oc(-c2cccs2)nc1S(=O)(=O)c1ccc(F)cc1,0.927 µM (active)
18,Cc1cc(C)c2c(=O)c3c(oc2c1)C(=O)N(Cc1ccc(F)cc1)C3c1cccc(O)c1 (configuration not stated),inactive
19,O=C1Nc2ccccc2Oc2cc(Oc3ccccc3)ccc21,inactive
20,Cc1cc(C)c(NC(=O)Cn2c(=O)n(CCC(=O)NCc3ccc4c(c3)OCO4)c(=O)c3ccccc32)c(C)c1,inactive
21,CC1CCc2nc3ncn(CC(=O)Nc4cccc(C#N)c4)c(=O)c3cc2C1 (configuration not stated),inactive
22,Cc1ccc(-c2nc(S(=O)(=O)c3ccc(C)cc3)c(N3CCN(c4ccccc4)CC3)o2)cc1,inactive
